Experimental data: PubChem BioAssay
Active and inactive are the calls of the source. How the calls were made is not given here.

The molecules below were run against Pantothenate synthetase (Mycobacterium tuberculosis (strain ATCC 25618 / H37Rv)) (UniProt P9WIL5) (assay: Recombinant Mtb pantothenate synthetase (PanC) inhibitors, coupled enzyme, confirmatory (AID 375;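 further: 0% = full reaction with vehicle and 100% = no enzyme background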)). Conditions: coupled enzyme assay; at 10 µM, hits give high values.
Sequence of Pantothenate synthetase (Mycobacterium tuberculosis (strain ATCC 25618 / H37Rv)) (P9WIL5 whole entry, looked up): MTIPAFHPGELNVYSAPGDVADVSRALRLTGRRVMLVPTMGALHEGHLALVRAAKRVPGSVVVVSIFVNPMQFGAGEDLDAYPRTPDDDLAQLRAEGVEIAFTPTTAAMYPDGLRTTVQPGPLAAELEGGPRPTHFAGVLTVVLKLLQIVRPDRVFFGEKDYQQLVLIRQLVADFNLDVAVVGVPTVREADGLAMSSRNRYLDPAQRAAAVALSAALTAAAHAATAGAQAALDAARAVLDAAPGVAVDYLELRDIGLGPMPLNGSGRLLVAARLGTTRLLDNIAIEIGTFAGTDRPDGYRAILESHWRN

Question: With `CCN(CC)CCn1c2ccccc2c2nc(C)sc21` as the molecule, how does the inhibition read?
Answer: 1% (inactive)

Question: For `CCCC(=O)Nc1nc2ccc(S(N)(=O)=O)cc2s1`, which inhibition is on record?
Answer: 0% (inactive)

Question: How did the inhibition turn out when `CCCc1cc(=O)n2[nH]cnc2n1` was run?
Answer: 0% (inactive)

Question: With `COc1ccccc1OCCNC(=O)c1cccs1` as the molecule, how does the inhibition read?
Answer: 0% (inactive)

Question: For `Cc1ccc(Cn2c(C(=O)NCCCN3CCOCC3)cc3sccc32)cc1`, which inhibition is on record?
Answer: 2% (inactive)

Question: For `Cc1cc(NC(=O)c2ccc3c(c2)C(=O)N(Cc2cccnc2)C3=O)no1`, which inhibition is on record?
Answer: 0% (inactive)

Question: Which inhibition does the source give for `Cc1ccccc1NS(=O)(=O)c1cc(S(C)(=O)=O)ccc1Cl` here?
Answer: 0% (inactive)

Question: With `COC(=O)Cc1cc(=O)[nH]c(Nc2nc3ccccc3o2)n1` as the molecule, how does the inhibition read?
Answer: 0% (inactive)

Question: Which inhibition does the source give for `COc1ccc(C2C3=C(OC(C)=O)c4ccccc4C3=Nc3c2c(=O)n(C)c(=O)n3C)cc1` (stereo not given) here?
Answer: 2% (inactive)

Question: With `Clc1ccc(OCc2nnc(SCCN3CCCCC3)n2Cc2ccco2)cc1` as the molecule, how does the inhibition read?
Answer: 0% (inactive)

Question: With `Cn1c(-c2ccccc2)c(CCO)c2ccccc21` as the molecule, how does the inhibition read?
Answer: 9% (inactive)

Question: How did the inhibition turn out when `Cc1ccc(S(=O)(=O)Cc2ccc(C(=O)NCCCN3CCN(C)CC3)o2)cc1` was run?
Answer: 1% (inactive)

Question: How did the inhibition turn out when `Cc1nc2cc(-n3ccc(=O)cc3)ccc2n1-c1ccccc1` was run?
Answer: 2% (inactive)

Question: Which inhibition does the source give for `CCn1c(=S)ccc2ccc(OC)cc21` here?
Answer: 0% (inactive)

Question: Which inhibition does the source give for `Cc1nc(-c2cnn(-c3ccccc3)c2)c2cc(C)oc2n1` here?
Answer: 2% (inactive)

Question: Which inhibition does the source give for `COc1ccc(Br)cc1C1N2CC3(C)CN1CC(C)(C2)C3=O` (stereo not given) here?
Answer: 0% (inactive)

Question: With `CCc1nnc(NC(=O)c2ccc(-c3cccc(C(F)(F)F)c3)o2)s1` as the molecule, how does the inhibition read?
Answer: 0% (inactive)

Question: With `O=C(NCCc1c[nH]c2ccccc12)c1cnc2n(c1=O)CCS2` as the molecule, how does the inhibition read?
Answer: 1% (inactive)

Question: For `CCN(CC)C(=O)CSc1nnc(-c2cc(OC)cc(OC)c2)o1`, which inhibition is on record?
Answer: 0% (inactive)

Question: `COCCNC(=O)CSc1nc(-c2ccc(OC)c(OC)c2)cc(C(F)(F)F)n1` was tested. Which inhibition did it give?
Answer: 2% (inactive)

Question: How did the inhibition turn out when `CN(C)c1ccc(/C=C/c2ccncc2)cc1` was run?
Answer: 1% (inactive)

Question: For `Cc1cc2ncc(-c3ccc(Cl)cc3)c(N)n2n1`, which inhibition is on record?
Answer: 0% (inactive)

Question: With `Cc1cccc(Nc2ccccc2C(=O)O)c1C` as the molecule, how does the inhibition read?
Answer: 4% (inactive)

Question: `CCN1CCc2c(C#N)c(N3CCOCC3)nc(NCc3ccccc3)c2C1` was tested. Which inhibition did it give?
Answer: 0% (inactive)

Question: With `COc1ccccc1NC(=O)CSc1nnc(Cn2nnc(-c3ccccc3)n2)n1-c1ccccc1` as the molecule, how does the inhibition read?
Answer: 0% (inactive)

Question: For `Cn1cccc1C1NC(=O)c2c(sc3c2CCC(C(C)(C)C)C3)N1` (stereo not given), which inhibition is on record?
Answer: 3% (inactive)

Question: `CCOC(=O)c1oc2ccccc2c1CSc1nnnn1-c1ccc(OC)cc1` was tested. Which inhibition did it give?
Answer: 1% (inactive)

Question: With `CCCCOc1ccccc1NC(=O)c1ccco1` as the molecule, how does the inhibition read?
Answer: 0% (inactive)

Question: Which inhibition does the source give for `O=C(NC1CCN(Cc2nnnn2CCc2ccccc2)CC1)c1ccccc1F` here?
Answer: 3% (inactive)

Question: With `CCc1cccc2c3c([nH]c12)C(CC)(CC(=O)O)OCC3` (stereo not given) as the molecule, how does the inhibition read?
Answer: 0% (inactive)

Question: For `CN(Cc1ccccc1)Cc1nc2c([nH]1)c(=O)[nH]c(=O)n2C`, which inhibition is on record?
Answer: 7% (inactive)

Question: `Cc1nc2ccc(C(=O)c3ccccc3)cc2[nH]1` was tested. Which inhibition did it give?
Answer: 0% (inactive)

Question: For `COC(=O)C1(C)NC(c2ccco2)C2C(=O)N(c3ccc(C)cc3)C(=O)C21` (stereo not given), which inhibition is on record?
Answer: 4% (inactive)

Question: `CCOCCc1nnc(NC(=O)c2ccc(OC)c(OC)c2)s1` was tested. Which inhibition did it give?
Answer: 0% (inactive)

Question: Which inhibition does the source give for `CCCCN(CCCC)CCn1cnc2c([nH]c3ccc(OC)cc32)c1=O` here?
Answer: 4% (inactive)

Question: How did the inhibition turn out when `Cc1cccc(C(=O)N(C)c2nnc(-c3ccncc3)s2)c1` was run?
Answer: 0% (inactive)

Question: `Cc1ccc(Nc2cc(C)nc3ncnn23)c(Cl)c1` was tested. Which inhibition did it give?
Answer: 0% (inactive)

Question: How did the inhibition turn out when `Cc1onc(-c2ccccc2)c1C(=O)Nc1sc2c(c1C(N)=O)CCC2` was run?
Answer: 5% (inactive)

Question: For `Cc1ccc(-c2nc(CS(=O)CC(=O)NCCN(CC(C)C)CC(C)C)c(C)o2)cc1` (stereo not given), which inhibition is on record?
Answer: 4% (inactive)

Question: `CCOC(=O)c1c(C)oc2ccc(OCC(N)=O)cc12` was tested. Which inhibition did it give?
Answer: 0% (inactive)
